Measured values: PubChem BioAssay (EPA / NIEHS)
Active and inactive are the calls of the source. How the source made its calls: active means hit-call score of the fitted dose curve at least 0.9, where 1 is the maximum; inactive means score below 0.9.

Read-out: Cytochrome P450 3A7 (Homo sapiens) (UniProt P24462)
Test: LTEA_HepaRG_CYP3A7: Life Technologies and Expression Analysis (LTEA) Assay for CYP3A7 using HepaRG (AID 2283492)
Conditions: mRNA level, 48 h; actives raise or lower the signal
Experimental: LTEA_HepaRG is a cell based, multiplexed-readout assay that uses HepaRG, a human liver cell line, with measurements taken at 48 hours after chemical dosing on a 96-well plate.LTEA_HepaRG_CYP3A7 is one of 102 assay component(s) measured in the LTEA HepaRG cell culture assay. It is a marker of NR mediated metabolism/Undifferentiated hepatocyte.Data from the assay component LTEA_HepaRG_CYP3A7 was analyzed into 1 endpoint. This assay endpoint, LTEA_HepaRG_CYP3A7, was analyzed with bidirectional fitting relative to DMSO as the negative control and baseline of activity. Using a type of inducible reporter, measures of mRNA induction for gain or loss-of-signal activity can be used to understand regulation of transcription factor activity. To generalize the intended target to other relatable targets, this assay endpoint is annotated to the cyp intended target family, where the subfamily is xenobiotic metabolism.
A total of 1060 chemcials from the ToxCast library were tested in eight-point concentration-response experiments. Cell culture and cytotoxicity assays were conducted at Thermo Fisher Scientific's Custom Services facility (Madison, WI). A single lot of human HepaRG cells (Thermo Fisher Scientific, Frederick, MD) was used for the cell culture experiments. 96-well format collagen type I coated plates of human HepaRG cells were prepared using established methods. Briefly, cryopreserved HepaRG cells were thawed, plated at a density of approximately 100,000 cells/well in HepaRG Thaw, Plate, and General Purpose media (HPRG770, Thermo Fisher Scientific), and incubated for 48 hours. 0.5% DMSO was selected as vehicle control to balance the requisite need of DMSO in HepaRG cultures to maintain differentiation (for example, baseline metabolism, proportions of hepatocytes vs. cholangiocytes), while enabling further hepatic receptor pathway activation (for example, PXR and CAR) in response to chemical exposure. 48 hours after plating, the culture medium was replaced with HepaRG Serum-Free Incudtion Media. Cells were exposed to each test chemical in duplicate and maintained in CO2 incubators for another 48 hours. Chemical plates were thawed to room temperature and 200x concentrations of treatment groups were prepared. 8-point conentration-reponse curves were made with the highest exposure at 100 uM, followed by half-log dilutions, all in 0.5% DMSO. Each test plate contained variouse controls, induction positive controls (1mM phenobarbital), cytotoxicity positive controls ([…] aflatoxin B1), vehicle controls (0.5% DMSO), and total lysis controls (0.5% DMSO). Cell morphology images were taken using an Essen IncuCyte FLR automated microscope, with six 96-well plates imaged in about 24 minutes. Images were captured and exported and JPEG files. Spent culture media was transfered to black-well plates for the LDH assay, and remaining media was sorted at -80 C for later use. Cells were treated with RLT buffer and frozen until shipped for gene expression analysis. Total RNA was isolated from the cell suspension in 75 uL of Buffer RLT (Qiagen, Germantown, MD 20874) by Quintiles/Expression Analysis (Durham, NC) using a custom isolation procedure. Total RNA from each plate well was transferred to a preamplification plate. Fluidigm's 96.96 Dynamic ArrayTM (Fluidigm, Amsterdam, the Netherlands) technology was used for gene expression analyses by quantitative reverse transcription polymerase chain reaction (qRT-PCR, performed by Quintiles/Expression Analysis, Durham, NC)89. Standard TaqManTM Assays (Applied Biosystems/ThermoFisher Scientific, Foster City, CA) were used to assess the expression of 93 genes selected based on their selectivity and sensitivity to important hepatic receptors known to be modulated by environmental chemicals; importance in human hepatocyte functionality; and hepatotoxicity. […]

Chain of Cytochrome P450 3A7 (Homo sapiens) (P24462 whole entry, looked up): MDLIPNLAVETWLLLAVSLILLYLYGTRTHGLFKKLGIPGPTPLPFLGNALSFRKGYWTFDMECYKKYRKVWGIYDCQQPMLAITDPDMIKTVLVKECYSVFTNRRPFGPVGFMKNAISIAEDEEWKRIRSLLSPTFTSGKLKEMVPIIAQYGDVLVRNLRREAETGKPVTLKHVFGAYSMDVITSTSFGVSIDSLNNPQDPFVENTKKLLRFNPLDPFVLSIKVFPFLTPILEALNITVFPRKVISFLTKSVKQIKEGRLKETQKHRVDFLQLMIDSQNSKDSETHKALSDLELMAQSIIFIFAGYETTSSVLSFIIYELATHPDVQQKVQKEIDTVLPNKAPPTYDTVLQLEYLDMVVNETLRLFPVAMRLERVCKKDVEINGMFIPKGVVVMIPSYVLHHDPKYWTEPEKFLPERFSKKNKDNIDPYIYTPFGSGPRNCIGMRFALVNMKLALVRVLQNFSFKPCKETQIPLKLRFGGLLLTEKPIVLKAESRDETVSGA

SMILES	outcome	AC50
CCCCOC(=O)CCCCC(=O)OCCCC	inactive	–
O=C(O)CC(O)(CC(=O)O)C(=O)O	inactive	–
CCC(C)N(C)C(=O)c1cc2ccccc2c(-c2ccccc2Cl)n1 (stereo not given)	inactive	–
O=C(N[C@@H](c1ccccc1)[C@@H]1CCCCN1)c1cccc(C(F)(F)F)c1Cl	inactive	–
CCCCC(CC)COP(=O)(OCC(CC)CCCC)OCC(CC)CCCC (stereo not given)	–	5.61 µM (active)
CC(=O)O[C@]1(C(C)=O)CC[C@H]2[C@@H]3C=C(Cl)C4=CC(=O)[C@@H]5C[C@@H]5[C@]4(C)[C@H]3CC[C@@]21C	inactive	–
CCCCCCCCCCCCCCOS(=O)(=O)O	inactive	–
O=C1CCCCC1	inactive	–
CSc1ccc(Oc2ccc(S(N)(=O)=O)cc2CN(C)C)cc1C	inactive	–
Cc1cn([C@H]2C=C[C@@H](CO)O2)c(=O)[nH]c1=O	inactive	–
C/C=C/C=C/C(=O)O	inactive	–
OCC(CO)n1cnc(-c2ccc(F)cc2)c1-c1ccnc(Oc2ccccc2)n1	–	7.88 µM (active)
C=CCc1ccc(OC)c(OC)c1	inactive	–
N[C@@H](Cc1c[nH]c2ccccc12)C(=O)O	inactive	–
CC(C)c1cccc(C(C)C)c1NC(=O)NS(=O)(=O)c1cc(C(C)(C)O)co1	inactive	–
CCc1cc(C2=C(C(=O)O)N(c3ccccc3C(F)(F)F)S(=O)(=O)c3ccccc32)cc2c1OCO2	–	0.645 µM (active)
COc1ccc(C(=O)Nc2nc3ccccc3c(NCc3ccccc3)c2C#N)cc1	–	14.3 µM (active)
CCCCCCCCCC[N+](C)(C)[O-]	inactive	–
CC(C)OC(=O)C(C)(C)Oc1ccc(C(=O)c2ccc(Cl)cc2)cc1	inactive	–
O=C(NS(=O)(=O)/C=C/c1cccs1)c1ccc(F)cc1Br	–	5.96 µM (active)

SMILES	outcome	AC50
O=C(O)c1cccnc1	inactive	–
COC(=O)CCCC(=O)OC	inactive	–
Cc1ccc(C(C)(C)C)c(O)c1	inactive	–
CC(C)(C)c1ccccc1	inactive	–
C#CC(O)C(CC)CCCC (stereo not given)	inactive	–
CC(N)=O	inactive	–
COC(=O)CCC(=O)OC	inactive	–
CN(C)C(=O)NC1(c2ccccc2)CCN(CC[C@@]2(c3ccc(F)c(F)c3)CN(C(=O)c3ccccc3)CCO2)CC1	–	2.8 µM (active)
CC(C)c1cccc(C(C)C)c1	inactive	–
Cc1cc(Cc2ccc(N)c(C)c2)ccc1N	–	10.8 µM (active)
Cc1occc(=O)c1O	inactive	–
O=C1O[C@H]([C@H](O)CO)C(O)=C1O	inactive	–
CCN(CC)CCOc1ccc(C(=C(Cl)c2ccccc2)c2ccccc2)cc1	inactive	–
CCc1nc(N)nc(N)c1-c1ccc(Cl)cc1	inactive	–
S=c1[nH]c2ccccc2s1	inactive	–
COc1ccc(OC(F)(F)F)cc1CN[C@H]1CCCN[C@H]1c1ccccc1	inactive	–
O=C1c2c(O)cccc2Cc2cccc(O)c21	inactive	–
O=Cc1ccccc1C=O	inactive	–
CC(=O)CC(c1ccccc1)c1c(O)c2ccccc2oc1=O (stereo not given)	–	34.7 µM (active)
Oc1ccccc1O	inactive	–
